Experimental findings from PubChem BioAssay (NCATS) are described below.

The nature of assay [1]: qHTS profiling for inhibitors of Plasmodium falciparum (3D7) proliferation (AID 743322).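 Note: infected erythrocytes exposed to compound for 72 h before lysis; 100% = DMSO vehicle wells and 0% = 0.29 µM artemisinin.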 The following applies: P. falciparum 3D7 proliferation; at 28.7 µM (top of the series). Put shortly: (§1)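 Parasite DNA was quantified by SYBR Green I fluorescence (ex 485, em 535 nm) after overnight lysis in saponin/Triton buffer at room temperature. Cultures at 0.3% parasitemia and 2.5% hematocrit were first exposed to compound for 72 h at 37 C; signals were normalised to artemisinin (0.29 uM) and vehicle wells.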

Assay [2] in a line: qHTS profiling for inhibitors of Plasmodium falciparum (DD2) proliferation (AID 743323). The following applies: lower = more inhibition; at 28.7 µM (top of the series). The method, boiled down: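 SYBR Green fluorescence (ex 485, em 535 nm) of lysed cultures gives parasite DNA content; wells normalized to artemisinin (0.29 uM) and DMSO controls. Infected red cells: 0.3% parasitemia, 2.5% hematocrit, 72 h, 37 C.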
On the technique in general: In qHTS, concentration-response curves come from the screen itself.

The nature of assay [3]: qHTS profiling for inhibitors of Plasmodium falciparum (HB3) proliferation (AID 743324).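 Note: 100% = DMSO vehicle wells and 0% = artemisinin-treated control wells.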 The following applies: Plasmodium falciparum HB3 blood-stage proliferation; at 28.7 µM (top of the series). The method, boiled down: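 SYBR Green fluorescence (485 ex/535 em) of lysed cultures, incubated overnight at room temperature in the dark, quantifies parasite DNA. Infected erythrocytes at 0.3% parasitemia and 2.5% hematocrit were exposed 72 h; values normalized to DMSO and 0.29 uM artemisinin controls.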

Assay [4] is described as follows: qHTS profiling of the MIPE4 collection as inhibitors of Plasmodium falciparum (DD2) proliferation (AID 743345). The following applies: P. falciparum Dd2 in erythrocytes, SYBR Green DNA, 72 h; at 28.5 µM (top of the series) unless noted. The method, boiled down: as §1
Assay [5] is described as follows: qHTS profiling of the MIPE4 collection as inhibitors of Plasmodium falciparum (DD2) proliferation (Rep 2) (AID 743346). The following applies: P. falciparum Dd2 in erythrocytes, SYBR Green DNA, 72 h; at 28.5 µM (top of the series) unless noted. Put shortly: as §1
A short description of assay [6]: High-throughput drug toxicity screening in the BPDCN cell line Gen2.2 (AID 1224824).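 Note: cells exposed to compounds for 48 h before reading.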 The following applies: Gen2.2 BPDCN cells; at 45.8 µM (top of the series) unless noted. Put shortly: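 Gen2.2 cells, 500 per well in phenol red-free RPMI with 10% FBS, exposed to compounds 48 h at 37 C, 5% CO2; viability by CellTiter-Glo luminescence. Percent activity scaled to DMSO (100%) and 9.2 uM bortezomib final (0%).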

The nature of assay [7]: High-throughput drug toxicity screening in the BPDCN cell line Cal-1 (AID 1224825). The following applies: Cal-1 BPDCN cell viability, qHTS; at 45.8 µM (top of the series) unless noted. The method, boiled down: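 Viability of the BPDCN line Cal-1 is measured as ATP-based luminescence (CellTiter-Glo) following 48 h incubation with compounds. Percent activity uses DMSO-treated wells as 100% and 9.2 uM bortezomib as 0%.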

The nature of assay [8]: qHTS profiling of the MIPE4 collection as inhibitors of Plasmodium falciparum (3D7) proliferation (AID 743344).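 Note: scaled between DMSO vehicle wells and 0.29 µM artemisinin as full inhibition.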 The following applies: P. falciparum 3D7 in erythrocytes, SYBR Green DNA fluorescence, 72 h; at 28.5 µM (top of the series) unless noted. The method, boiled down:
as §1

Assay [9] can be described thus: qHTS profiling of the MIPE4 collection as inhibitors of Plasmodium falciparum (HB3) proliferation (AID 743347).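 Note: plate controls were DMSO vehicle wells for no effect and artemisinin wells for full effect.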 The following applies: P. falciparum HB3 in erythrocytes, SYBR Green DNA, 72 h; at 28.5 µM (top of the series) unless noted. The method, boiled down:
as §1

With `COc1ccc(CC2SC(=O)NC2=O)cc1C(=O)NCc1ccc(C(F)(F)F)cc1` (centres undefined), the remaining parasite growth % (stronger effect = lower value) in assay [1] amounted to 90.2%. Moreover, the activity, percent of control in assay [2] worked out at 93.1%. In assay [3], this compound gave a remaining proliferation (% of control), lower = more inhibition of 54.2%. The compound also showed a parasite growth remaining, % of DMSO control (lower = more inhibition) in [4] of 91.4%. In assay [5], this compound showed a parasite growth, % of control (lower = inhibition) of 56.9%. The cell viability, % of control (lower = more cytotoxic) in [6] was 96%. This compound displayed a viability (% of control) in [7] of 84.9%.

For `C=CC(=O)Nc1cccc(Oc2nc(Nc3ccc(N4CCN(C)CC4)cc3OC)ncc2Cl)c1`, the remaining parasite growth % (stronger effect = lower value) in assay [1] is 5.98%. In addition, the activity, percent of control in [2] was found to be 12.5%. The remaining proliferation (% of control), lower = more inhibition in [3] was 6.16%. In addition, the parasite growth, % of DMSO control in assay [8] is 10.5%. The parasite growth remaining, % of DMSO control (lower = more inhibition) in assay [4] came to 15.1%. Further, the parasite growth, % of control (lower = inhibition) in assay [5] worked out at 26.7%. In assay [9], this compound had a growth, % of control of 4.13%. Further, the cell viability, % of control (lower = more cytotoxic) in assay [6] came out at 8%. Moreover, the viability (% of control) in assay [7] came out at 16.3%.

For `COc1cc2c(Oc3ccc4[nH]c(C)cc4c3F)ncnc2cc1OCCCN1CCCC1`, the remaining parasite growth % (stronger effect = lower value) in [1] was -0.853%. The activity, percent of control in assay [2] was found to be 1.27%. In assay [3], this compound gave a remaining proliferation (% of control), lower = more inhibition of 0.351%. Moreover, the parasite growth, % of DMSO control in assay [8] was determined as 6.49%. Further, in assay [4], the parasite growth remaining, % of DMSO control (lower = more inhibition) was 8.16%. In [5], this compound gave a parasite growth, % of control (lower = inhibition) of 15.9%. In assay [9], this compound displayed a growth, % of control of 6.98%. For the same compound, in [6], the cell viability, % of control (lower = more cytotoxic) was 7.59%. The same compound returned a viability (% of control) in [7] of 6.46%.

As to `CN(C)CCCN=c1c2ccccc2n(C)c2[nH]c(=O)n(C)c(=O)c12`, the remaining parasite growth % (stronger effect = lower value) in [1] was determined as 5.55%. Besides, the activity, percent of control in assay [2] was 15.1%. In addition, in [3], the remaining proliferation (% of control), lower = more inhibition worked out at 3.8%. Also, the parasite growth, % of DMSO control in [8] was 5.98%. In addition, in assay [4], the parasite growth remaining, % of DMSO control (lower = more inhibition) is 10.8%. The same compound had a parasite growth, % of control (lower = inhibition) in [5] of 9.14%. Moreover, the growth, % of control in [9] was 3%. For the same compound, the cell viability, % of control (lower = more cytotoxic) in assay [6] was 2.75%. This compound displayed a viability (% of control) in assay [7] of 4%.

Regarding `C=C1C(=CC=C2CCC[C@]3(C)[C@@H]([C@H](C)C=C[C@H](C)C(C)C)CC[C@@H]23)C[C@@H](O)C[C@@H]1O`, in assay [1], the remaining parasite growth % (stronger effect = lower value) came out at 88.6%. Also, the activity, percent of control in assay [2] is 102%. Moreover, in [3], the remaining proliferation (% of control), lower = more inhibition turned out to be 92.2%. The parasite growth, % of control (lower = inhibition) in assay [5] is 7.88%. Besides, the growth, % of control in assay [9] was 9.22%. For the same compound, the cell viability, % of control (lower = more cytotoxic) in assay [6] stood at 104%. The viability (% of control) in [7] came out at 5.8%.

In the case of `CCN1CCN(CC(=O)Nc2ccc(-c3cccc4c(=O)cc(N5CCOCC5)oc34)c3sc4ccccc4c23)CC1`, the remaining parasite growth % (stronger effect = lower value) in assay [1] was -0.258%. In addition, in assay [2], the activity, percent of control turned out to be 0.865%. In [8], this compound yielded a parasite growth, % of DMSO control of 5.76%. The parasite growth remaining, % of DMSO control (lower = more inhibition) in assay [4] was 6.58%. This compound also gave a parasite growth, % of control (lower = inhibition) in assay [5] of 16.5%. In addition, the cell viability, % of control (lower = more cytotoxic) in assay [6] is 1.44%. For the same compound, in assay [7], the viability (% of control) came to 2.53%.

As to `CCC(=C(c1ccccc1)c1ccc(OCCN(C)C)cc1)c1ccccc1`, the remaining parasite growth % (stronger effect = lower value) in [1] was found to be 17.2%. In assay [2], the activity, percent of control came to 5.96%. Further, in assay [3], the remaining proliferation (% of control), lower = more inhibition came out at 8.11%. The compound also had a parasite growth, % of control (lower = inhibition) in assay [5] of 31%. Moreover, in assay [9], the growth, % of control came to 69.7%. The cell viability, % of control (lower = more cytotoxic) in [6] is 31.7%. The compound also yielded a viability (% of control) in assay [7] of 23.2%.

As for `CCN(CC)CCCCNc1ncc2cc(-c3cc(OC)cc(OC)c3)c(NC(=O)NC(C)(C)C)nc2n1`, in [1], the remaining parasite growth % (stronger effect = lower value) was -0.484%. Also, the activity, percent of control in assay [2] came to 1.21%. Also, in assay [3], the remaining proliferation (% of control), lower = more inhibition amounted to 0.178%. The compound also yielded a parasite growth, % of control (lower = inhibition) in assay [5] of 8%. Further, the cell viability, % of control (lower = more cytotoxic) in [6] stood at 4.8%. Moreover, the viability (% of control) in assay [7] was 1.79%.

Take `Cn1c(=O)n(-c2ccc(C(C)(C)C#N)cc2)c2c3cc(-c4cnc5ccccc5c4)ccc3ncc21`: the remaining parasite growth % (stronger effect = lower value) in [1] was 1.17%. Moreover, the activity, percent of control in assay [2] worked out at 10.2%. In addition, the remaining proliferation (% of control), lower = more inhibition in assay [3] is 1.06%. In addition, the parasite growth, % of DMSO control in assay [8] was found to be 5.06%. In addition, the parasite growth, % of control (lower = inhibition) in [5] is 6.52%. Moreover, the growth, % of control in assay [9] was 2.31%. Also, in assay [6], the cell viability, % of control (lower = more cytotoxic) was found to be 8.42%. This compound yielded a viability (% of control) in [7] of 11.9%.
